The results in this text go back to PubChem BioAssay (Tox21).

Experiment [1] can be described thus: qHTS assay to identify small molecule agonists of the hypoxia (HIF-1) signaling pathway - cell viability counter screen (AID 1224844; calls by dose curve; further: nearly all actives have a fitted effect of over 50% in size; further: potency means the concentration at half of the fitted maximal effect). A digest of the protocol: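 CellTiter-Glo luminescence read-out, 30 min RT, taken in the same wells as the beta-lactamase HRE reporter assay; HRE-bla ME-180 cells, 0.5% dialyzed FBS, 17 hr compound treatment at 37C, 5% CO2.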

Experiment [2] in a line: qHTS assay to identify small molecule agonists of H2AX (AID 1224845; active means well fitted activation curve with a large enough effect in the signal ratio in the repeat runs, not every such curve was filed as active; the % refers to the signal ratio). In a few lines:
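Wild-type CHO-K1 cells, plated overnight, exposed 3hr at 37C to 15 concentrations (0.76% DMSO final). Lysed, then HTRF anti-pH2AX (S139) cryptate and anti-H2AX-d2 antibodies, 24 hr room temperature; 665/620 nm emission read.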

Experiment [3] is described as follows: qHTS assay to identify small molecule agonists of the hypoxia (HIF-1) signaling pathway (AID 1224846; active means well fitted activation curve with a large enough effect in the signal ratio in the repeat runs, not every such curve was filed as active; the % refers to the signal ratio). In a few lines: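 Beta-lactamase FRET read-out (CCF4-AM substrate) from ME-180 cells carrying an HRE-driven bla reporter, after 17 hrs compound exposure at 37C/5% CO2. Cells were seeded at 2,000 per well in 0.5% dialyzed FBS medium and preincubated 5 hrs.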

Experiment [4] in a line: qHTS assay to identify small molecule agonists of H2AX - cell viability counter screen (AID 1224847; calls by dose curve; further: nearly all actives have a fitted effect of over 30% in size; further: potency means the concentration at half of the fitted maximal effect; on activity change, negative = cytotoxicity: top concentration of the series differs between compounds). A digest of the protocol:
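Counter-screen for viability: CellTiter-Glo ATP luminescence read after 3 h compound treatment (15-point titration, 0.76% DMSO final) of CHO-K1 cells at 37C, with 30 min room-temperature reagent incubation.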

A short description of experiment [5]: qHTS assay to identify small molecule antagonists of the estrogen related receptor (ERR) signaling pathway from Tox21 library (AID 1224848). Further: nearly all actives have a fitted effect of over 50% in size. Further: potency means the concentration at half of the fitted maximal effect. In a few lines:
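Quantitative high-throughput format: ERR reporter cells (2,000/well) pre-incubated 6 h, treated 18 h at 37 C with compounds in DMSO alongside positive and negative controls, then read by ONE-Glo luminescence.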

A short description of experiment [6]: qHTS assay to identify small molecule agonists of the estrogen related receptor (ERR) signaling pathway from Tox21 library (AID 1224849; calls by dose curve; further: nearly all actives have a fitted effect of over 15% in size). To be noted: ERR reporter cell line, ONE-Glo luciferase, 18 h; at 92.4 µM (top of the series) unless noted. In a few lines: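 Luminescence readout (ONE-Glo, 30 min RT) after 18 h compound exposure at 37 C of NTP-supplied ERR reporter cells; cells were plated 6 h before compound addition by pin tool.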

Experiment [7] in a line: qHTS RealTime-Glo MT Cell Viability Assay in HepG2 cells - 24 hour (AID 1224867). Further: nearly all actives have a fitted effect of over 50% in size. Further: potency means the concentration at half of the fitted maximal effect. A digest of the protocol:
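Real-time, nonlytic viability: 600 HepG2 cells/well mixed with NanoLuc enzyme plus prosubstrate; 5 h settle, compound (DMSO) added by pintool; luminescence monitored over 40 h at 37 C.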

Experiment [8] in a line: qHTS RealTime-Glo MT Cell Viability Assay in HEK293 cells - 32 hour (AID 1224868). Further: nearly all actives have a fitted effect of over 50% in size. Further: potency means the concentration at half of the fitted maximal effect. On activity change, negative = cytotoxic: top concentration of the series differs between compounds. In a few lines:
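Cells + reagent dispensed (600 cells/well, HEK293) → 5 h at 37 C/5% CO2 → 23 nL compound in DMSO pinned → 40 h at 37 C → luminescence read at 0, 8, 16, 24, 32, 40 h.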

Experiment [9] can be described thus: A CellTox Green Cytotoxicity Assay to monitor cytotoxicity in HEK293 cells - 0 hour (AID 1224869). Further: nearly all actives have a fitted effect of over 50% in size. Further: potency means the concentration at half of the fitted maximal effect. A digest of the protocol:
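Read-out: fluorescence of a cell-impermeant cyanine dye staining DNA of dead cells, proportional to cytotoxicity. HEK293, 600 cells/well with reagent, compound (23 nL DMSO) added after 5 h; reads at 0, 8, 16, 24, 32, 40 h.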

The nature of experiment [10]: qHTS RealTime-Glo MT Cell Viability Assay in HepG2 cells - 40 hour (AID 1224870). Further: nearly all actives have a fitted effect of over 50% in size. Further: potency means the concentration at half of the fitted maximal effect. In a few lines:
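HepG2 cells (600/well) mixed with RealTime-Glo MT reagent, settled 5 h at 37 C/5% CO2 before compound addition. Nonlytic NanoLuc luminescence from viable-cell prosubstrate reduction read repeatedly during 40 h treatment at 37 C.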

Each structure is given as a SMILES string. A number with no mark means an inactive call. Records with an inconclusive call do not appear. Activity calls are given as the source filed them. Unless noted, the call rests on the fitted dose curve; in most records, active means well fitted curve in the direction sought with a large enough effect in the repeat runs; inconclusive means weak or mixed curves; inactive means no such curve, though single readings can be large; an effect the other way counts as inactive or inconclusive.
On the % scale 0 is the no-effect control and ±100 the full control effect.

With `O=C1CCC(=O)O1`, the Potency result in [1], in [2], in [3], in experiment [4], in experiment [5] and in experiment [7] was “inactive” in each case. For the same compound, the Potency entry in experiment [8], in [9] and in experiment [10] was “inactive” throughout. In addition, the activity change, positive = activation in experiment [6] was 5.7%.
In the case of `NC(=O)C(c1ccccc1)(c1ccccc1)[C@@H]1CCN(CCc2ccc3c(c2)CCO3)C1`, the Potency result in experiment [1], in [2], in experiment [3], in [4], in experiment [5] and in experiment [7] was “inactive” in each case. In addition, the Potency entry in experiment [10] was “inactive”. In experiment [6], the activity change, positive = activation is -1.44% [at 42.5 µM]. Moreover, the Potency in experiment [9] is 21.3 µM (active).
Consider `C[N+]1(CC2COC(c3ccccc3)(C3CCCCC3)O2)CCCCC1` (stereo unspecified), for which the Potency result in experiment [1], in experiment [2], in experiment [3], in [4], in [5] and in experiment [7] was “inactive” throughout. For the same compound, the Potency entry in experiment [9] was “inactive”. Besides, the activity change, positive = activation in experiment [6] is -8.13% [at 42.5 µM]. Further, in [10], the Potency was 23.9 µM (active).
Regarding `ClCCOCCOCCCl`, the Potency result in experiment [1], in experiment [2], in experiment [3], in experiment [4], in experiment [5] and in experiment [7] was “inactive” throughout. In addition, the Potency entry in experiment [8], in experiment [9] and in [10] was “inactive” throughout. Moreover, the activity change, positive = activation in [6] was 2.88%.
With `CC(CSC(=O)c1ccccc1)C(=O)N1C[C@@H](Sc2ccccc2)C[C@H]1C(=O)O` (stereo partly specified), the activity change, negative = cytotoxicity in experiment [1] was -3.08% [at 15.8 µM]; in [4] it was 1.45% [at 31.6 µM]; in experiment [7], 3.68% [at 15.8 µM]. For the same compound, the activation (H2AX phosphorylation) in [2] was 0.449% [at 31.6 µM]. In addition, the activation in [3] is 0.628% [at 15.8 µM]. In addition, in experiment [6], the activity change, positive = activation was -0.059% [at 19 µM]. Further, the activity change, negative = cytotoxic in experiment [8] was -4.06% [at 15.8 µM]; in experiment [10], 2.68% [at 15.8 µM]. Moreover, the cytotoxicity in [9] is -0.576% [at 15.8 µM].
Consider `O=[N+]([O-])c1cccc(S(=O)(=O)O)c1`, for which the Potency result in experiment [1], in experiment [2], in experiment [3], in [7], in experiment [9] and in experiment [10] was “inactive” throughout. Further, the Potency in experiment [4] was 45.7 µM (active); in [5], 27.7 µM (active); in [8], 22.2 µM (active). Also, the activity change, positive = activation in experiment [6] was -46%.
For the compound `NCCCN1CCOCC1`, the Potency entry in experiment [1], in [2], in experiment [3], in experiment [4], in experiment [5] and in experiment [7] was “inactive” each time. For the same compound, the Potency result in experiment [8], in experiment [9] and in [10] was “inactive” throughout. In addition, the activity change, positive = activation in experiment [6] is 6.49%.
With `CCN(CC)CCNc1ccc(CNC=O)c2sc3ccc(OC)cc3c(=O)c12`, the Potency in experiment [1] was 24.5 µM (active); in [7], 21.9 µM (active); in experiment [8], 17.4 µM (active); in experiment [10], 17.4 µM (active). Moreover, the Potency entry in [2], in experiment [3], in experiment [4] and in experiment [9] was “inactive” each time. The activity change, positive = activation in [6] was -41.1%.
As for `C[Si](C)(CCCN)O[Si](C)(C)CCCN`, the Potency entry in [1], in experiment [2], in experiment [3], in [4], in experiment [5] and in experiment [7] was “inactive” in each case. In addition, the Potency entry in [8], in [9] and in experiment [10] was “inactive” each time. In addition, the activity change, positive = activation in experiment [6] was -0.594%.
For `C1CCCNCCC1`, the Potency entry in [1], in [2], in [3], in [4], in [7] and in [8] was “inactive” throughout. For the same compound, the Potency entry in experiment [9] and in [10] was “inactive” in each case. Besides, the activity change, positive = activation in experiment [6] was -2.25%.
Take `CCCCCC[C@@H](O)C/C=C\CCCCCCCC(=O)OC`: the Potency result in [1], in experiment [2], in experiment [3], in experiment [4], in experiment [5] and in experiment [7] was “inactive” in each case. Besides, the Potency result in experiment [8], in [9] and in [10] was “inactive” in each case. For the same compound, the activity change, positive = activation in [6] is 3.83%.
Consider `CN1C[C@H]2c3ccccc3Oc3ccc(Cl)cc3[C@@H]2C1`, for which the Potency entry in experiment [1], in experiment [2], in [3], in experiment [4], in experiment [5] and in experiment [7] was “inactive” throughout. Further, the Potency result in experiment [8], in [9] and in experiment [10] was “inactive” in each case. Moreover, in experiment [6], the activity change, positive = activation was -3.7% [at 42.5 µM].
On to `O=C(NCC1CN(c2ccc(N3CCOCC3=O)cc2)C(=O)O1)c1ccc(Cl)s1` (stereo unspecified), for which the Potency result in experiment [1], in [2], in experiment [3], in experiment [4], in experiment [7] and in [8] was “inactive” in each case. In addition, the Potency result in experiment [9] and in experiment [10] was “inactive” each time. Further, the Potency in experiment [5] was 23.7 µM (active). The activity change, positive = activation in experiment [6] was -38.4% [at 42.5 µM].
`CCCCCCCN`: the Potency entry in [1], in experiment [2], in experiment [3], in [4], in experiment [7] and in experiment [8] was “inactive” each time. Further, the Potency result in experiment [9] and in experiment [10] was “inactive” each time.
`CC/C=C\CCOC(=O)CC`: the Potency result in [1], in experiment [2], in experiment [3], in [4], in [7] and in [8] was “inactive” throughout. Also, the Potency entry in experiment [9] and in experiment [10] was “inactive” throughout.
As for `CC1(c2ccccc2)OC(C(=O)O)=CC1=O` (stereo unspecified), the Potency entry in experiment [1], in [2], in experiment [3], in experiment [4], in [7] and in experiment [8] was “inactive” each time. The Potency result in [9] and in experiment [10] was “inactive” each time.
For `CCOC(=O)c1cccnc1`, the Potency entry in [1], in [2], in experiment [3], in experiment [4], in [7] and in experiment [8] was “inactive” in each case. Moreover, the Potency entry in experiment [9] and in experiment [10] was “inactive” in each case.
For the compound `COCC(C)OC(C)=O` (stereo unspecified), the Potency result in experiment [1], in experiment [2], in [3], in experiment [4], in experiment [7] and in experiment [8] was “inactive” throughout. Moreover, the Potency result in [9] and in experiment [10] was “inactive” each time.
Take `CC(C)(C)OCC1CO1` (stereo unspecified): the Potency result in experiment [1], in [2], in experiment [3], in experiment [4], in experiment [7] and in [8] was “inactive” throughout. The Potency result in experiment [9] and in experiment [10] was “inactive” in each case.
Consider `O=CC1CC=CCC1` (stereo unspecified), for which the Potency entry in experiment [1], in experiment [2], in experiment [3], in [4], in experiment [7] and in experiment [8] was “inactive” in each case. For the same compound, the Potency result in [9] and in [10] was “inactive” in each case.
In the case of `O=C1c2ccccc2S(=O)(=O)N1CCCCN1CCN(c2ncccn2)CC1`, the Potency result in [1], in [2], in experiment [3], in experiment [4], in [7] and in experiment [8] was “inactive” in each case. For the same compound, the Potency result in experiment [9] and in [10] was “inactive” throughout.
For `CN(C)c1ccc(/C=C/c2ccc([N+](=O)[O-])cc2)cc1`, the activity change, negative = cytotoxicity is -6.06% [at 6.97 µM] in experiment [1], -2.45% [at 14 µM] in experiment [4] and -7.57% [at 6.97 µM] in [7]. Also, the activation (H2AX phosphorylation) in experiment [2] was -1.3% [at 14 µM]. Moreover, the activation in experiment [3] is -1.48% [at 7.01 µM]. Further, the activity change, negative = cytotoxic was -5.7% [at 6.97 µM] in experiment [8] and -1.99% [at 6.97 µM] in [10].
